Source: PubChem BioAssay (NCATS)
Inconclusive results are not listed. A number with no mark means an inactive call. The source made the active and inactive calls. The call rests on the fitted dose curve; in most records, active means well fitted cell-killing curve with a large enough effect; inconclusive means small, poorly fitted or top-dose-only effect, or effect the other way; inactive means flat fitted curve, though single readings scatter.

System: CAOV3
Assay: Primary qHTS to identify gynecologic anti-cancer compounds using libraries of approved drugs and bioactive compounds (AID 1345084); further: nearly all actives have a fitted effect of over 55% in size
Conditions: Gynecologic cancer cell panel viability, ATPlite luminescence, 48 h; series mostly up to 57.5 µM; activity change, negative = cytotoxicity: at the top concentration
From the text: National Center for Advancing Translational Sciences [NCATS] Assay Overview: Chemotherapeutic drug responses vary from cancer to cancer and from patient to patient. These variations could be caused by a number of factors including patient genomic background, tumor mutations, tumor heterogeneity, and aspects of drug treatment. Chemotherapeutic drug resistance is also a common issue and can lead to ineffective treatment and patient death. Here we have profiled the cell killing effects of thousands of compounds to characterize the responses in three gynecological cancers, identify cancer-selective compounds, and understand the diversity of responses to these compounds from pan-cancer suppressors to single cell line selective compounds. In this assay, we screened a 7,914 compound drug library that included approved drug and bioactive compounds in six ovarian, three cervical, and […] placental cancer cell lines using the ATPlite assay for cell viability. […] The cervical cancer cell lines included HeLa, Ca Ski, and C-33 A. The placental cancer cell lines included JEG-3. HEK 293T cells were used as the control cell line to determine the selectivity index. ATPlite is a luminescence based assay reliant on the conversion of a luciferase substrate to light in the presence of ATP. As a cytotoxic compound will suppress growth and decrease the number of cells, the concentration of ATP will decrease, and less light signal will be detected in the well.
Assay Protocol Summary: 1,000 cells in 4 uL of media were dispensed into white, solid bottom 1536-well plates using a Multidrop Combi (Thermo Scientific). The Assay plates were incubated for 16 hours at 37 C with 5% CO2 in assay plates, followed by the addition of 23 nL of DMSO or drug dissolved in DMSO. Each compound was assayed in five concentrations (0.092, 0.46, 2.3, 11.5, and 57.5 uM), using the automated Wako 1536 Pin Tool workstation and incubated at 37 C with 5% CO2 48 hours. 4 uL of ATPlite, the ATP monitoring reagent, was then added to the each well of the assay plates using the Multidrop Combi reagent dispenser followed by incubation for 15 minutes at room temperature. The resulting luminescence was measured using the ViewLux plate reader.
On the % scale 0 is the no-effect control and ±100 the full control effect; potency means the concentration at half of the fitted maximal effect.

Row | SMILES | activity change, negative = cytotoxicity [%] | Potency
1 | Cc1ccc(-n2[nH]c(C)c(N=Nc3cccc(-c4cccc(C(=O)O)c4)c3O)c2=O)cc1C | -6.14 | 
2 | CC(C)C[C@H](NC(=O)[C@@H](NC(=O)c1cccc(-c2ccccc2)n1)[C@@H](C)O)B(O)O |  | 0.282 µM (active)
3 | CS(=O)(=O)N1CCc2c(-c3cnc(N)nc3)nc(N3CCOCC3)nc21 | -39.8 | 
4 | CCn1c(=O)c2c(nc(C=Cc3ccc(OC)c(OC)c3)n2C)n(CC)c1=O | 0 | 
5 | CN(C)CC(=O)N1CCC(c2ccc(NC(=O)c3ncc(C#N)[nH]3)c(C3=CCCCC3)c2)CC1 | -1.75 | 
6 | Cc1coc2c1C(=O)C(=O)c1c-2ccc2c(C)cccc12 | -4.67 | 
7 | CCN(CC)Cc1ccc2cc(COC(=O)Nc3ccc(C(=O)NO)cc3)ccc2c1 |  | 7.94 µM (active)
8 | Cc1cnc(Nc2ccc(CN3CCOCC3)cc2)nc1Nc1cccc(S(=O)(=O)NC(C)(C)C)c1 |  | 7.94 µM (active)
9 | CN1CCc2c(c3ccccc3n2Cc2ccc(C(=O)NO)cc2)C1 | -1.04 | 
10 | C[C@H](O)[C@@H]1C(=O)N2C(C(=O)O)=C(S[C@@H]3CN[C@H](CNS(N)(=O)=O)C3)[C@@H](C)[C@@H]12 | 11.7 | 
11 | Nc1ccn(C2CO[C@H](CO)O2)c(=O)n1 (stereo partly drawn) | 4.47 | 
12 | C=CC(=O)Nc1ccc2ncnc(Nc3ccc(OCc4cccc(F)c4)c(Cl)c3)c2c1 |  | 35.5 µM (active)
13 | Cc1ccccc1C(=O)Nc1ccc(C(=O)N2CCCC(O)c3cc(Cl)ccc32)c(C)c1 (stereo not drawn) | 3.63 | 
14 | C[C@H]1[C@@H](OC(=O)CCC(=O)O)O[C@@H]2O[C@@]3(C)CC[C@@H]4[C@H](C)CC[C@@H]1[C@@]24OO3 | -5.4 | 
15 | O=C(O)c1ccc(Nc2ncc3c(n2)-c2ccc(Cl)cc2C(c2c(F)cccc2F)=NC3)cc1 | -23.1 | 
16 | CCC[C@H]1C[C@H](C(=O)N[C@@H]([C@@H]2O[C@@H](SC)[C@@H](O)[C@@H](O)[C@@H]2O)[C@H](C)Cl)N(C)C1 | 1.74 | 
17 | Oc1ccc([C@@H]2Oc3ccc(O)cc3[C@@H]3CCC[C@@H]32)cc1 | 0.535 | 

Row | SMILES | activity change, negative = cytotoxicity [%] | Potency
18 | FC(F)(F)c1ccc(Nc2nc3ccc(Oc4ccnc(-c5ncc(C(F)(F)F)[nH]5)c4)cc3[nH]2)cc1 | -13.3 | 
19 | O=C(Nc1cc2cc[nH]c2cn1)c1ccccc1 |  | 1.78 µM (active)
20 | C[N+]1(C)[C@@H]2C[C@@H](OC(=O)C(O)(c3cccs3)c3cccs3)C[C@H]1[C@@H]1O[C@@H]12 | 16.8 | 
21 | CC(C)n1cnc2c(NCCc3ccc(O)cc3)nc(-c3csc4ccccc34)nc21 | -1.27 | 
22 | Cc1cn([C@@H]2O[C@H](CO)[C@@H](O)[C@H]2F)c(=O)[nH]c1=O | -2.14 | 
23 | Cn1cnc2c(F)c(Nc3ccc(Br)cc3F)c(C(=O)NOCCO)cc21 | -12.3 | 
24 | c1cncc(CN2CCC(n3ncc4c(N5CCOCC5)nc(-c5ccc6[nH]ccc6c5)nc43)CC2)c1 |  | 28.2 µM (active)
25 | N[C@H]1CN(c2c(F)cc3c(=O)c(C(=O)O)cn(C4C[C@@H]4F)c3c2Cl)CC12CC2 (stereo partly drawn) | 5.52 | 
26 | O=C(Nc1ccc(Oc2ccnc3[nH]ccc23)c(F)c1)c1cccn(-c2ccc(F)cc2)c1=O | -17.9 | 
27 | CC1=C(C(=O)Nc2cc3cn[nH]c3cc2F)C(c2ccc(Cl)cc2F)N=C(c2ccnc(Cl)c2)N1 (stereo not drawn) | -22.7 | 
28 | c1ccc2c(Oc3nc(Nc4ccc(N5CCOCC5)cc4)c4ncn(C5CCCCC5)c4n3)cccc2c1 | 5.54 | 
29 | CC(O)(C#Cc1ccc2c(c1)N(c1nc(N)ncc1Cl)CC2)c1nccs1 (stereo not drawn) | -0.48 | 
30 | CCCCOc1ccc(C(=O)Nc2ccc(F)cc2F)cc1 | 21 | 
31 | CCOC(=O)[C@@H](N)Cc1ccc(-c2cc(O[C@H](c3ccc(Cl)cc3-n3ccc(C)n3)C(F)(F)F)nc(N)n2)cc1 | 29.3 | 
32 | COc1ccc(S(=O)(=O)Nc2cccnc2Nc2ccc(O)cc2)cc1 | -3.94 | 
33 | CC1(C)O[C@@H]2C[C@H]3[C@@H]4CCC5=CC(=O)C=C[C@]5(C)[C@@H]4[C@@H](O)C[C@]3(C)[C@]2(C(=O)CO)O1 | -20.3 | 
